Experimental data: the supplement of paper PMC6555819

How the values were obtained:
Test in all cases: PBM binding z-score (relative to random genomic background probes); higher = stronger binding; sequences stand for … in GC…GCGATTGACAGCGTAGAATGAAGG
[1] = test system: FXR:RXRa (NR concentration 270 nM, RXRa partner concentration 90 nM)
Outline: (§1)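 Scanned fluorescence from custom Agilent 4×180K protein-binding microarrays was regression-normalized. Binding z-scores use random background probes as reference. Ligand-free nuclear receptor dimers were incubated on the arrays for 1 h and detected with antibodies against each partner (one per run).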

[2] = test system: LXRa:RXRa (NR concentration 270 nM, RXRa partner concentration 90 nM)
Outline: as §1

[3] = test system: LXRa homodimer (NR concentration 270 nM)
Outline: as §1

[4] = test system: LXRb:RXRa (NR concentration 270 nM, RXRa partner concentration 90 nM)
Outline: as §1

[5] = test system: LXRb homodimer (NR concentration 270 nM)
Outline: as §1

[6] = test system: PPARa:RXRa (NR concentration 270 nM, RXRa partner concentration 90 nM)
Outline: as §1

[7] = test system: PPARg:RXRa (NR concentration 180 nM, RXRa partner concentration 90 nM)
Outline: as §1

[8] = test system: PPARg:RXRa 270nM:90nM, anti-RXR (NR concentration 270 nM, RXRa partner concentration 90 nM)
Outline: as §1

[9] = test system: PPARg:RXRa 30nM:10nM, anti-RXR (NR concentration 30 nM, RXRa partner concentration 10 nM)
Outline: as §1

[10] = test system: PPARg:RXRa 90nM:30nM, anti-RXR (NR concentration 90 nM, RXRa partner concentration 30 nM)
Outline: as §1

Sequence | PBM binding z-score [1] | PBM binding z-score [2] | PBM binding z-score [3] | PBM binding z-score [4] | PBM binding z-score [5] | PBM binding z-score [6] | PBM binding z-score [7] | PBM binding z-score [8] | PBM binding z-score [9] | PBM binding z-score [10]
AGAACGAGGGGAATGAGTTGATAGCACGGGTGGC | -0.0217 | -0.0133 | -0.00891 | -0.228 | 0.0514 | 0.192 | 0.861 | -0.0385 | -0.193 | -0.152
CTACTAAGGTGAACAAGGTCGTTGATTACTATTC | 1.84 | 1.76 | 0.193 | 2.02 | -0.227 | 3.07 | 1.47 | 1.99 | 0.156 | 1.06
CCTACTGGGCCAAAGGTCATGGATTCCAATGCTC | 5.14 | 5.37 | 2.61 | 5.06 | 0.296 | 6.56 | 12 | 9.45 | 10.3 | 10.5
CCGACTGGGGCCGAAAGGTTACCATACCATCCGG | 0.707 | 0.858 | -0.0944 | 1.08 | -1.22 | 2.02 | 1.09 | 1.84 | 0.177 | 1.26
CGTCCAAGGTCAGAGAGGTCAGTCAATGCCGAGT | 6.08 | 5.49 | 3.45 | 4.65 | 0.441 | 4.81 | 3.37 | 4.63 | 1.03 | 2.63
CGTCCAAGGTCAATGCTAGGTCAGTGAAAGCATT | 6.67 | 5.72 | 2.67 | 3.98 | 0.958 | 5.11 | 4.02 | 4.74 | 1.16 | 3.17
ATATGTAGGTTAAGGGTCATTCAAGTTGGTTCGC | 5.1 | 5.2 | 2.81 | 4.68 | 1.33 | 6.53 | 11.5 | 9.66 | 9.8 | 10.8
GCTTTTAGATCAAGGTTAAGAAAGACTAAGCTAA | 0.411 | 1.15 | -0.245 | 0.993 | 0.252 | 1.49 | 0.495 | 1.1 | 0.053 | 0.706
CCTGGCAGGCCAATCTGGGTCACTCAAGGCTTGA | 0.937 | 0.927 | -0.703 | 0.276 | -1.26 | 2.69 | 1.37 | 2.06 | -0.284 | 1.22
GCGACTGGGGCAAAACAGGTTACCATAAGGTTGG | 0.267 | 0.15 | -0.287 | 0.476 | -0.432 | 1.12 | 1.22 | 0.615 | -0.338 | -0.0458
TCTTGTAGATCAGCAGGTTCAGAAAGCTGGCCAA | -0.19 | 0.323 | -0.435 | 0.265 | -0.738 | 0.609 | -0.665 | 1.1 | 2.02 | 1.52
AGAATGAGGTTATTAAAATCAGGGAATTGCGGTC | 1.11 | 1.04 | 0.0738 | 1.21 | 0.192 | 2.3 | 1.02 | 1.43 | 0.509 | 0.902
CCTACTGGGCCATTCAGAGGTCATAGATCATATG | 2.57 | 4 | 5.67 | 3.75 | 0.161 | 3.83 | 2.65 | 3.2 | 1.2 | 2.48
ATCTCTAGGTAAAGATAGTTCAGAGAATGCAAAT | 0.206 | 3.56 | 0.259 | 0.69 | 0.411 | 0.663 | 0.843 | 0.494 | 0.309 | 0.609
CAAACTAGGTCAAGAGGTCAAATTCCGCTTCCCG | 7.41 | 6.59 | 7.45 | 6.01 | 2.95 | 6.83 | 9.67 | 8.42 | 7.02 | 8.9
CCTACTGGGCCATCAGGCCATTGATATCAACGTT | 0.133 | -0.192 | -0.106 | -0.246 | -0.678 | 0.569 | 1.16 | 1.79 | 0.105 | 0.915
TCGAGTAGGTTACCAATGGTGCATTCAGCTTTCT | -0.236 | 1.22 | -0.491 | 0.425 | -1.1 | 0.801 | 0.0197 | 1.1 | 0.784 | 1.06
TCGAGTAGGTTAGGGGTATTCAGAATGGCGTCGA | 0.347 | 0.298 | -0.105 | 1.01 | -0.0483 | 1.66 | 2.37 | 3.55 | 2.28 | 2.99
TCTTGGAGATCAACAGGAGGTTAAGAAAGATCGA | 0.373 | 1.25 | -0.0581 | 0.942 | -0.782 | 1.44 | 0.02 | 1.23 | 2.38 | 1.62
CCTGCTAGGTCAATGGTCGGCTAAAGCAGCTCGC | 2.91 | 2.29 | 0.0582 | 1.14 | -0.355 | 2.95 | 3.48 | 4.34 | 1.27 | 3.38
TCTAGTTGGTCAGAGGTCACACACTCGAAATGCG | 4.94 | 4.85 | 3.21 | 4.9 | 1.13 | 5.55 | 9.31 | 8.56 | 7.99 | 9.17
ATCGAAAGGTCGTGAGGAGAGTATACAGAAAGGC | 5.47 | 4.45 | 0.57 | 3.32 | 1.13 | 4.93 | 3.66 | 4.22 | 1.53 | 2.94
GATACAGGGTCAGCTAGAGTCCAGAGTATGGAAA | 4.63 | 2.73 | -0.197 | 2.46 | -0.266 | 4.62 | 3.75 | 3.12 | 0.896 | 1.87
